# Laboratory results published in PubChem BioAssay AID1347165 (National Center for Advancing Translational Sciences (NCATS), 2019).
# About 5,700 (2.6%) of roughly 220,000 compounds were called active. Roughly 18% stayed inconclusive and do not appear here. Calls follow the shape of the dose curve; as a rule, active = well fitted inhibition curve with a large enough effect; inconclusive = small, poorly fitted or top-dose-only effect; inactive = no such curve, though single readings can be large or run the other way. Only a selection was taken, and actives are over-represented in it overall.
# Biological target: Lysine-specific demethylase 5B (Homo sapiens) (UniProt Q9UGL1)
# Assay: Primary screen for KDM5B Histone Demethylases FDH-coupled qHTS; also: nearly all actives have a fitted effect of over 70% in size; as to activity change, negative = inhibition: 0% is about no effect
# Settings: FDH-coupled NADH fluorescence (FDH is formaldehyde dehydrogenase); series mostly up to 57.7 µM; activity change, negative = inhibition: at the top concentration
# Method in brief: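 qHTS format, multiple compound concentrations. Buffer 50 mM HEPES pH 7.5/0.01% Tween-20; 200 nM KDM5BΔAP final; 10 min compound preincubation; substrate-mix levels 12.5 µM peptide, 25 µM α-KG, 0.25 mM NAD⁺; 30 min RT; ΔRFU.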
# Potency is read from the fitted curve at half-maximal effect.
# Lysine-specific demethylase 5B (Homo sapiens), sequence (Q9UGL1 whole entry, looked up): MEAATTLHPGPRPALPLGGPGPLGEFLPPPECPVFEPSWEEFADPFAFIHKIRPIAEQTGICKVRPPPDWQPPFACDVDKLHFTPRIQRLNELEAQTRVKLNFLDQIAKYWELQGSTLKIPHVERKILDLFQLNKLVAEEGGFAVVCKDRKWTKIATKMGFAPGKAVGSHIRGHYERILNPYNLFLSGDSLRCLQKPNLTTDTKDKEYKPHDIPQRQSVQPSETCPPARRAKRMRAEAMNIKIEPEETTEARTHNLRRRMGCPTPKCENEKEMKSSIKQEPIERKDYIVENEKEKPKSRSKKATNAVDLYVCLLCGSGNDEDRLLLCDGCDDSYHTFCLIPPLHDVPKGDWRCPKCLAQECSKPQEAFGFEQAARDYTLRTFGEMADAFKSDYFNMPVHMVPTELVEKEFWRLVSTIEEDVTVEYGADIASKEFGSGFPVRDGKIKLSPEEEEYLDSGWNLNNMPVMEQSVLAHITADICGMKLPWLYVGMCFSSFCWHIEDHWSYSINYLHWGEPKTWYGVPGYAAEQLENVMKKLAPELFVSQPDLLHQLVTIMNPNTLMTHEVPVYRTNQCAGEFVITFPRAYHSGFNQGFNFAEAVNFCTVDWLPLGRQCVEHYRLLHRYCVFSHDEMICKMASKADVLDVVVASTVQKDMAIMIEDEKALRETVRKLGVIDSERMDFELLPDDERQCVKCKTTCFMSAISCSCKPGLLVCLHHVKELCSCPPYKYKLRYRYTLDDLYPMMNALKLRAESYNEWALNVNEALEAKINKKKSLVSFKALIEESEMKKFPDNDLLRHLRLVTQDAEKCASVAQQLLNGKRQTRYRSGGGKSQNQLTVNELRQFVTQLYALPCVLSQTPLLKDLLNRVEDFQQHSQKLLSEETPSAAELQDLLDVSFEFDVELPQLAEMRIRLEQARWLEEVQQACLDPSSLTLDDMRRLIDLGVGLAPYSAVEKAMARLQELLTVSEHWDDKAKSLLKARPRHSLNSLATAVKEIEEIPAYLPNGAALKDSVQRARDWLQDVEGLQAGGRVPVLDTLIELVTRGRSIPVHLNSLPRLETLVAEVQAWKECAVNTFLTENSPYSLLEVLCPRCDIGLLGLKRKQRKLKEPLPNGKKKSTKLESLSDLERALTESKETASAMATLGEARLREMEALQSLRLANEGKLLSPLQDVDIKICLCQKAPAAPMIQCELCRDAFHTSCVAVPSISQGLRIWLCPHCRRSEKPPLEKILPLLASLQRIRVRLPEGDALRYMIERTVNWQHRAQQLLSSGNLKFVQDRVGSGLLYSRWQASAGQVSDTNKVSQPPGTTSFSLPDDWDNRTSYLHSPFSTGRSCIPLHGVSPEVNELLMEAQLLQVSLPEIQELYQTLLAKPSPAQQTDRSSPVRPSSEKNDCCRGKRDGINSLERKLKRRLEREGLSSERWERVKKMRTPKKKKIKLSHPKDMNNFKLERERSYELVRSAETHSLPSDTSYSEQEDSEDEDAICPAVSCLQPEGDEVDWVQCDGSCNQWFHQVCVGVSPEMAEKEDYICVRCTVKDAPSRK
SMILES,"activity change, negative = inhibition",Potency
CN(C)Cc1cccc(-c2cc(-c3ccncc3)c3cncn3c2)c1,–,28.2 µM (active)
COc1ccccc1C(=O)OCC(=O)NCCNC(=O)COC(=O)c1ccccc1OC,0% (inactive),–
COC[C@]1(O)CCN(C(=O)c2ccccc2C(F)(F)F)CC1(C)C,13.1% (inactive),–
O=C(NC1CCN(c2cc(-c3ccc(F)cc3)[nH]n2)C1)c1cc2ccccc2[nH]1 (configuration not stated),–,8.91 µM (active)
Cc1cc(C)c(C(=O)Nc2ccccc2)c(SCC(=O)NC2CCCCC2)n1,6.57% (inactive),–
COc1cccc(Cn2c(SCc3ccc(C(=O)N4CCCCC4)cc3)nc3ccncc32)c1,-2.19% (inactive),–
COCC1CCN(C(=O)c2ccc3oc(Cc4ccccc4)nc3c2)C1 (configuration not stated),30.4% (inactive),–
Cc1ccc(CN2CCOc3cc([S+](=O)([O-])N(C)C)ccc3C2)c(F)c1,-17.1% [at 86.2 µM] (inactive),–
Cc1cc(C)c(-c2cc(C(=O)Nc3ccccc3C(F)(F)F)[nH]n2)c(O)c1,-15.4% (inactive),–
CCC(C(=O)NCCn1ccn2nc(-c3ccc(F)cc3)cc2c1=O)c1ccccc1 (configuration not stated),-11.3% (inactive),–
Cc1ccc2cc(C(=O)NCc3ccc(N4CCCC4)nc3)c(C)nc2c1,-7.88% (inactive),–
c1ccc(-c2nc(CN3CCCC3c3cccs3)co2)cc1 (configuration not stated),-18.7% (inactive),–
O=C(C1NCCc2[nH]cnc21)N1CCc2nnc(-c3ccccc3)n2CC1 (configuration not stated),-24.4% (inactive),–
Cn1c(=O)c2c(nc(NCc3cccs3)n2Cc2ccc(F)cc2)n(C)c1=O,12.8% (inactive),–
Cc1cc(C)c(NC(=O)COc2ccc(C(=O)Nn3c(C)ccc3C)cc2)c(C)c1,-27.9% (inactive),–
Cc1cn2nc(C(=O)NC3CCCC3)cc2c(N2CCSCC2)n1,–,28.2 µM (active)
CC(C)NC(NC(=O)c1ccc(C(C)(C)C)cc1)C(Cl)(Cl)Cl (configuration not stated),9.93% (inactive),–
COc1ccc(CNC(=O)c2noc(-c3ccc(F)cc3)n2)cc1,-17.9% (inactive),–
Cc1c(C)[n+](=O)c2ccccc2n1[O-],-2.24% (inactive),–

SMILES,"activity change, negative = inhibition",Potency
c1cc(N2CCOCC2)ccc1-c1cc(-c2cn[nH]c2)c2cncn2c1,–,28.2 µM (active)
CN(C)C[C@@H]1CN(Cc2ccccn2)C[C@H]1NC(=O)c1ccc2cc[nH]c2c1,–,28.2 µM (active)
Cc1noc(C)c1-c1cnc2[nH]cc(CC(=O)N3CCOCC3)c2c1,–,35.5 µM (active)
CC(=O)c1ccccc1NC(=O)CCc1ncc(-c2c(F)cccc2F)o1,-23.2% (inactive),–
CC(=O)Nc1cccc(-c2nnc3n2CCCC3)c1,11.1% (inactive),–
O=C(O)c1cc(Br)c(Cl)[nH]1,-0.612% (inactive),–
O=C(N[C@@H]1CN(Cc2cccnc2)C[C@H]1CO)c1cccnc1,-2.06% (inactive),–
CCOC(=O)C1CCN(CC(O)c2cccc(C(F)(F)F)c2)CC1 (configuration not stated),9.21% (inactive),–
CC1CCCC(NC(=O)c2ccccc2)C1C (configuration not stated),18.6% (inactive),–
Cn1cc(C#N)cc1-c1nc(COc2ccccc2)nn1CC(F)(F)F,-14.2% (inactive),–
O=C1COc2ccc(-c3cncnc3)nc2CN1Cc1ccc(F)cc1,-30.4% [at 86.2 µM] (inactive),–
O=C(Nc1cccc(Cl)c1)N1CCN(c2cc(=O)n3nc(-c4ccco4)sc3n2)CC1,15.2% (inactive),–
O=C(Cn1cccc1-c1nc(-c2ccccc2)no1)Nc1ccccc1F,6.26% (inactive),–
COC(=O)c1cccc(N(CC(=O)NCC2CCCO2)C(=O)CCC(=O)Nc2cc(C)on2)c1 (configuration not stated),10.2% (inactive),–
O=[N+]([O-])c1cccc(-c2noc([C@@H]3C[C@@H](O)CN3Cc3cccc(OC(F)(F)F)c3)n2)c1,-27% (inactive),–
COc1ccc(CC(=O)NC2CCN(c3cc(-c4ccccc4)[nH]n3)CC2)cc1,0.366% (inactive),–
Cc1cc(=O)oc2cc(OCC(=O)NCC(C)(c3ccccc3)c3ccccc3)ccc12,-25% (inactive),–
O=C(CSc1nc(-c2ccc(F)cc2)cc(C(F)(F)F)n1)NC1CCCC1,7.5% (inactive),–
